# Tests used:
# Experiment in all cases: DAPPL (digital affinity profiling via proximity ligation, sequencing); 10 mM Tris-HCl pH 7.5, 50 mM NaCl, 1 mM DTT, 4% glycerol, room temperature, 30 min; GST-TFs on glutathione beads, 16-mer random dsDNA library, 0.1% formaldehyde crosslink after washing; high values mean tight binding
# Details in all cases: protein: recombinant; tags: N-terminal GST; dsDNA, one strand shown
# ELK1 = target: T1, ELK1 (Homo sapiens, UniProt P19419 1-428)
# T1 sequence: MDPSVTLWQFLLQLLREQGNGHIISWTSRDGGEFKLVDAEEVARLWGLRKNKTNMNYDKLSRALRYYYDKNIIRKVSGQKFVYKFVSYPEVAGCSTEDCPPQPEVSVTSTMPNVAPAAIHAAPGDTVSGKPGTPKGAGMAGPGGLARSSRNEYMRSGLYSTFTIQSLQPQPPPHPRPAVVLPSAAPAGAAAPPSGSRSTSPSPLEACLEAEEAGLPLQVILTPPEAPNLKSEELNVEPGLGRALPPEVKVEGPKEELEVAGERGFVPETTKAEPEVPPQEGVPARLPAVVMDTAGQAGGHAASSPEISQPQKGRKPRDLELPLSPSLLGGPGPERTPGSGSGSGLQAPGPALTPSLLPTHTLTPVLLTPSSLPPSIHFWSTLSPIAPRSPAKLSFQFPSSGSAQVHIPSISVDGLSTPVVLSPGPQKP
# How it was run: (§1)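 Sequencing on an Illumina NextSeq500 followed washing, crosslinking with 0.1% formaldehyde, proximity ligation (BsaI/T4 ligase, 1 h, 37 °C) and PCR amplification of pools that had been incubated for 30 min at room temperature with 200 nmole of a random double-stranded 16-mer DNA library in Tris/NaCl/DTT/glycerol buffer. Each pool held DNA-barcoded human transcription factors, expressed in yeast as GST fusions and captured on glutathione beads, plus a tag-only sample. Binding signal is a hexamer's read frequency for a factor divided by its frequency in the tag-only sample.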
# GABPA = target: T2, GABPA (Homo sapiens, UniProt Q06546 1-454)
# T2 sequence: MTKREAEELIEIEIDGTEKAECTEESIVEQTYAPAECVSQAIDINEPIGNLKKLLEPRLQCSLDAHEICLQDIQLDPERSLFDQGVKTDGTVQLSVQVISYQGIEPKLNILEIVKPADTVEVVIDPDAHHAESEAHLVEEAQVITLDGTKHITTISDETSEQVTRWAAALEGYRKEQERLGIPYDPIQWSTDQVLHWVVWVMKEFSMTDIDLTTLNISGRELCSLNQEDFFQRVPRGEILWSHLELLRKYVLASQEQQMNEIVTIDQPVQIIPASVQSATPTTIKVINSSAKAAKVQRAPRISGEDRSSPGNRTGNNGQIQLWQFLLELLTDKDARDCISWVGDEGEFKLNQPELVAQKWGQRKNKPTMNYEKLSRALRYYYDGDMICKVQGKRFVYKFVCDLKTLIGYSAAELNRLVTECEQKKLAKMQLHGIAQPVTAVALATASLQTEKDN
# How it was run: as §1
# ERG = target: T3, ERG (Homo sapiens, UniProt P11308 1-479)
# T3 sequence: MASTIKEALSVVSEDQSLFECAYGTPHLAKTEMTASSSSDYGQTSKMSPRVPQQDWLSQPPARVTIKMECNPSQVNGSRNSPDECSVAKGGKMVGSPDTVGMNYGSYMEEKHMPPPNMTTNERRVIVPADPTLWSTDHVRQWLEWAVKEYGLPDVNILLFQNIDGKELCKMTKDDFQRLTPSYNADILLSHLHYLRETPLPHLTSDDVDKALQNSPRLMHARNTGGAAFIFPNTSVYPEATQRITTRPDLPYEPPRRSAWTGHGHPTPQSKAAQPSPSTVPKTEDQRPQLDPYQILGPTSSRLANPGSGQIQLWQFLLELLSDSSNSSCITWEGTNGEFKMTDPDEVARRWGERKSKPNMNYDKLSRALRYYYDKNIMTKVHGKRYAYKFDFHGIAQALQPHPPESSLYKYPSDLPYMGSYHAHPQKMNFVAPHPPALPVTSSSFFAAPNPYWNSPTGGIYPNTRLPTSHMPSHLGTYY
# How it was run: as §1
# ELF1 = ELF1 (Homo sapiens, UniProt P32519 1-619)
# Sequence of ELF1 (P32519 whole entry): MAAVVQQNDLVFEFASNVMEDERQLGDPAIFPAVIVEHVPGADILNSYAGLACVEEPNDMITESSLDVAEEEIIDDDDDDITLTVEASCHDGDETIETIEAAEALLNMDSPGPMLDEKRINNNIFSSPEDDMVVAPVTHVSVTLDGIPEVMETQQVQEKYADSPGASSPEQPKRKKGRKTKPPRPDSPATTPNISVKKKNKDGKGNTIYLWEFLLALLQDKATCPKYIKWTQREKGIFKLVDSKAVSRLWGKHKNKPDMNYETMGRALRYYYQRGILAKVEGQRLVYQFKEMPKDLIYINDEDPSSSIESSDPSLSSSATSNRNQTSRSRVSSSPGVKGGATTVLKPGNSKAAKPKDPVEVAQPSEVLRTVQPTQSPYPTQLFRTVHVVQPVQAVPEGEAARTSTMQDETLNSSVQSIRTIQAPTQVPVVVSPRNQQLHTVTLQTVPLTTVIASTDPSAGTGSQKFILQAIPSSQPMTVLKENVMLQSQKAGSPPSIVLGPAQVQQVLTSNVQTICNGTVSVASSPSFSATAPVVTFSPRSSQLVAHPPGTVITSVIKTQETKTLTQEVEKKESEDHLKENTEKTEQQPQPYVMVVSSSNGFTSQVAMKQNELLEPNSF
# How it was run: as §1
# EHF = target: T4, EHF (Homo sapiens, UniProt Q9NZC4 1-300)
# T4 sequence: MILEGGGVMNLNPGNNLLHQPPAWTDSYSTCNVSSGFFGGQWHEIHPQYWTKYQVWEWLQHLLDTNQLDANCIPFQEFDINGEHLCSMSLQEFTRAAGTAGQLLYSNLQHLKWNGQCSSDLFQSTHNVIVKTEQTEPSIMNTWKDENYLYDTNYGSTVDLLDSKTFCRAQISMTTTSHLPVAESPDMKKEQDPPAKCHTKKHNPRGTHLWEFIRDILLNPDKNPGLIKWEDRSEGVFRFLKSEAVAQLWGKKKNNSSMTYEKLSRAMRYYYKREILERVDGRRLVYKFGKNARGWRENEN
# How it was run: as §1
# SPIB = SPIB (Homo sapiens, UniProt Q01892 1-262)
# Sequence of SPIB (Q01892 whole entry): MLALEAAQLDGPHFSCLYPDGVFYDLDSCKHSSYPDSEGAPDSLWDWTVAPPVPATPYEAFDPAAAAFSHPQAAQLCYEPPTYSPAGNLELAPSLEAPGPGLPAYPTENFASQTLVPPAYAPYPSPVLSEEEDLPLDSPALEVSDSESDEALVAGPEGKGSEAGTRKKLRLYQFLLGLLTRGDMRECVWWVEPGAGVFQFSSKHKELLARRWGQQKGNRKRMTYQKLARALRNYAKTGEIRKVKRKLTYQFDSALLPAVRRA
# How it was run: as §1
# ETV5 = ETV5 (Homo sapiens, UniProt P41161 1-510)
# Sequence of ETV5 (P41161 whole entry): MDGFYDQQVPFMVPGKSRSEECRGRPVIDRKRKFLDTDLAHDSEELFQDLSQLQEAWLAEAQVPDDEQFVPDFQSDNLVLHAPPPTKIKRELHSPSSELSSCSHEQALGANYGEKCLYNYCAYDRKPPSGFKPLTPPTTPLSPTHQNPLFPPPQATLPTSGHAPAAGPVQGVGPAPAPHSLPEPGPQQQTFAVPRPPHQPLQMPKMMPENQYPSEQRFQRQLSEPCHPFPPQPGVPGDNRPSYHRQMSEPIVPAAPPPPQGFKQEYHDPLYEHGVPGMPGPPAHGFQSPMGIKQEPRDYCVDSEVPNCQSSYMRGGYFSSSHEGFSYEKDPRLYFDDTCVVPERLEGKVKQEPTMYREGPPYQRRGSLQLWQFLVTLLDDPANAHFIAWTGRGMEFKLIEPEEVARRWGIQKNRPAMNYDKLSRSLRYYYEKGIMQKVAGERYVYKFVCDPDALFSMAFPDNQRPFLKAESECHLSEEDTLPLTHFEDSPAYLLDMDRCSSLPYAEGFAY
# How it was run: as §1
# ELF4 = ELF4 (Homo sapiens, UniProt Q99607 1-663)
# Sequence of ELF4 (Q99607 whole entry): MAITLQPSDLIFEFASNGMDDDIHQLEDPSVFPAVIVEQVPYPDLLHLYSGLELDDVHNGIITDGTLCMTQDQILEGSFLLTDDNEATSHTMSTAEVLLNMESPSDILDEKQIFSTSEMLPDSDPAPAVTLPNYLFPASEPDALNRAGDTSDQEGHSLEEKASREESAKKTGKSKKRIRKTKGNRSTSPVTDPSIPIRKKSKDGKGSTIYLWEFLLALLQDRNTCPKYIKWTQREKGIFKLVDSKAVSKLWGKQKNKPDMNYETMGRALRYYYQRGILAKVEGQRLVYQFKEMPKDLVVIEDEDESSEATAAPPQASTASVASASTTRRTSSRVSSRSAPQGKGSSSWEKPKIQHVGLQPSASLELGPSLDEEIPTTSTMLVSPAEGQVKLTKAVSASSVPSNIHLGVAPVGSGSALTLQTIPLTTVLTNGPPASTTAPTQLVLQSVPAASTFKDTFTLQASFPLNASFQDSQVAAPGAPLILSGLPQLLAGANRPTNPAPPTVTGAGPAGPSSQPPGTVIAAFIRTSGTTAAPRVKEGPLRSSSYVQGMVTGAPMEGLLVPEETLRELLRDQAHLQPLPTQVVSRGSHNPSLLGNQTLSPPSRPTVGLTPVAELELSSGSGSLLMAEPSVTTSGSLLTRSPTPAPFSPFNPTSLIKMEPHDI
# How it was run: as §1
# ELK4 = target: T5, ELK4 (Homo sapiens, UniProt P28324-2 1-405)
# T5 sequence: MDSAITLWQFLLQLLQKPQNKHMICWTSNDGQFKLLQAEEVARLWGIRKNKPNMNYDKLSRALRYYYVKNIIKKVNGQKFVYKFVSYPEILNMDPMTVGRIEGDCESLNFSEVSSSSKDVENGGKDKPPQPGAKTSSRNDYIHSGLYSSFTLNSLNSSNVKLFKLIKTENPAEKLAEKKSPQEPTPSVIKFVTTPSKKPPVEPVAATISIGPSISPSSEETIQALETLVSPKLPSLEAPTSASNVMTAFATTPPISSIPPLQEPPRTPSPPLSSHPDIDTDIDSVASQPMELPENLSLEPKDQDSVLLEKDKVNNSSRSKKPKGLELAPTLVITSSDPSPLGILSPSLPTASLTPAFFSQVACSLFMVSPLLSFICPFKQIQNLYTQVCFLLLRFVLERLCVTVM
# How it was run: as §1
# ETV2 = target: T6, ETV2 (Homo sapiens, UniProt O00321 1-342)
# T6 sequence: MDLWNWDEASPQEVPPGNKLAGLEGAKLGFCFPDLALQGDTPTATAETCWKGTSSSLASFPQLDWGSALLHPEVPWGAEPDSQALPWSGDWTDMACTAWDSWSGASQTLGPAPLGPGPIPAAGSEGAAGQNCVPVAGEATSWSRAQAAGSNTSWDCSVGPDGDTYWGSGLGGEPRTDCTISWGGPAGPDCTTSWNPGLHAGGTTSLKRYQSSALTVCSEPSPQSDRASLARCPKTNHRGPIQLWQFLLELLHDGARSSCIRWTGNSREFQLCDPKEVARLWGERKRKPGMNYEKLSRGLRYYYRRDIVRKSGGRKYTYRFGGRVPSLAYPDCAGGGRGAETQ
# How it was run: as §1
# ELF3 = target: T7, ELF3 (Homo sapiens, UniProt P78545 1-371)
# T7 sequence: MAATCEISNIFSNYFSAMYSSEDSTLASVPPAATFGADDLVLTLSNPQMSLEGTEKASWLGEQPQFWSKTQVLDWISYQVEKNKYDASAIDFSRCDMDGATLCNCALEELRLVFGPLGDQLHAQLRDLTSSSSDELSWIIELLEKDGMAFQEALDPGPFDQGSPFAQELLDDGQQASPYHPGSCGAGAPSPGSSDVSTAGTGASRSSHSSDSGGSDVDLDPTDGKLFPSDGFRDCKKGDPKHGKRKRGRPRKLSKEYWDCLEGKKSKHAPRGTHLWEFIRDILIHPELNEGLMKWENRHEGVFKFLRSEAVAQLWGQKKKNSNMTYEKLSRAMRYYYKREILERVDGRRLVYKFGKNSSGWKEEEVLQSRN
# How it was run: as §1
# ETV1 = ETV1 (Homo sapiens, UniProt P50549 1-477)
# Sequence of ETV1 (P50549 whole entry): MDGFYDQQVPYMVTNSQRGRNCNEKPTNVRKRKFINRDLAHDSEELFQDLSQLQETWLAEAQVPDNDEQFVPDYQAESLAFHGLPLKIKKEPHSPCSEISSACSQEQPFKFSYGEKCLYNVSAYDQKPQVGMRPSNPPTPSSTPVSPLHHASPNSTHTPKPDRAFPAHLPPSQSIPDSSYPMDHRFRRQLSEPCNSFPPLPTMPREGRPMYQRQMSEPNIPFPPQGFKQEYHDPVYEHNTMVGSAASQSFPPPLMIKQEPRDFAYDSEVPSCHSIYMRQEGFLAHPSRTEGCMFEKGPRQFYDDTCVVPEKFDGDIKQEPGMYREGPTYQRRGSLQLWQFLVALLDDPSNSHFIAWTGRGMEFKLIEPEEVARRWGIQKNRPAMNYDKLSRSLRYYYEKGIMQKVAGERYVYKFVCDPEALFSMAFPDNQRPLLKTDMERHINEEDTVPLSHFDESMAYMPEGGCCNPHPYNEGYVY
# How it was run: as §1
# ERF = target: T8, ERF (Homo sapiens, UniProt P50548 1-548)
# T8 sequence: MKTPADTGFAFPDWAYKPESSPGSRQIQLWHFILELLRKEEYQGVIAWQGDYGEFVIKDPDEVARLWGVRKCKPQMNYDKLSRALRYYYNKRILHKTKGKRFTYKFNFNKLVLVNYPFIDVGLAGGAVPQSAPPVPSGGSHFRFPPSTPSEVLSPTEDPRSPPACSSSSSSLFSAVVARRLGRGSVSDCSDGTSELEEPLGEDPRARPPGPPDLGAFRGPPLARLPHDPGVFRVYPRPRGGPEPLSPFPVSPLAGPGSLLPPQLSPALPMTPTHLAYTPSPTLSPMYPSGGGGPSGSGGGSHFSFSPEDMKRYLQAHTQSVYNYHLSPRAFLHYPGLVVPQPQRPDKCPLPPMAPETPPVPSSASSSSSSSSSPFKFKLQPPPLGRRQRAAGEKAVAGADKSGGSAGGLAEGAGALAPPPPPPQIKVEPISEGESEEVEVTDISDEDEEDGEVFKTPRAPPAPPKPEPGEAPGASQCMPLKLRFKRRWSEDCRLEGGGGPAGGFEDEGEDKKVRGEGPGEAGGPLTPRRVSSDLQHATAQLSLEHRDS
# How it was run: as §1
# ETV3L = target: T9, ETV3L (Homo sapiens, UniProt Q6ZN32 1-361)
# T9 sequence: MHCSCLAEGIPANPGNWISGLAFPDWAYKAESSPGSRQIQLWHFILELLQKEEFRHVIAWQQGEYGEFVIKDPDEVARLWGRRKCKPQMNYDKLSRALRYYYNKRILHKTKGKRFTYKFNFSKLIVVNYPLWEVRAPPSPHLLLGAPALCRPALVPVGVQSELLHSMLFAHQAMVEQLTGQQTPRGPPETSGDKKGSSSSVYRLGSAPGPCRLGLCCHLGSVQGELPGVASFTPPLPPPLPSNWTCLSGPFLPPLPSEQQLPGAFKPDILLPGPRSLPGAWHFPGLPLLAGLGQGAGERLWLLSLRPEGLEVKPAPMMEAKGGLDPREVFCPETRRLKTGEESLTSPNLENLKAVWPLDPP
# How it was run: as §1
# ETV7 = target: T10, ETV7 (Homo sapiens, UniProt Q9Y603 1-341)
# T10 sequence: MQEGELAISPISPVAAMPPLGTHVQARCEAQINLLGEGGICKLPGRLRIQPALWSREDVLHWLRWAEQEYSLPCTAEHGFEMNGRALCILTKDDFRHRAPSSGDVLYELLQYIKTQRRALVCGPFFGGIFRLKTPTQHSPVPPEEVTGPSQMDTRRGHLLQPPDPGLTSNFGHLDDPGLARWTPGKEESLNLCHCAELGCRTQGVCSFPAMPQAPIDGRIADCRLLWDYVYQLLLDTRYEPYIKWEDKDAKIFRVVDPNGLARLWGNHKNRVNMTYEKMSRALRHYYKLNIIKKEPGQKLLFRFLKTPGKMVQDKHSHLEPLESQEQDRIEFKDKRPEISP
# How it was run: as §1
# ETV3 = target: T11, ETV3 (Homo sapiens, UniProt P41162-2 1-143)
# T11 sequence: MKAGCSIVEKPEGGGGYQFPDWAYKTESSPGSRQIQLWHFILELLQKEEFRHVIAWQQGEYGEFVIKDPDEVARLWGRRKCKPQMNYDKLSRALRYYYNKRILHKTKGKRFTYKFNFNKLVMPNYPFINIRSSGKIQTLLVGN
# How it was run: as §1
# ETV6 = ETV6 (Homo sapiens, UniProt P41212 1-452)
# Sequence of ETV6 (P41212 whole entry): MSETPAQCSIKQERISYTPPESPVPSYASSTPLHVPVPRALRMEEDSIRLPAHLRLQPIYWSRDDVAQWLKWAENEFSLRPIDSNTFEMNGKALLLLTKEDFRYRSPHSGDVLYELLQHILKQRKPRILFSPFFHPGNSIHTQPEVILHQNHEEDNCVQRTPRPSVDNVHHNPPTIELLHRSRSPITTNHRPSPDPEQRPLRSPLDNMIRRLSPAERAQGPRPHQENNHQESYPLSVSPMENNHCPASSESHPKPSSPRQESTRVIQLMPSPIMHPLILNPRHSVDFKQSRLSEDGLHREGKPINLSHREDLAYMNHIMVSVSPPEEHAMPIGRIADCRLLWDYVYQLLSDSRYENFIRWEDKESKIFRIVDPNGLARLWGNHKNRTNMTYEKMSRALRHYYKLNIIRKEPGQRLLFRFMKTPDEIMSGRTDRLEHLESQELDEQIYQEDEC
# How it was run: as §1
sequence,measurement,setting,value
CGTAGC,binding signal,ELK1,"1.07 fold enrichment (6-mer frequency, TF over GST control)"
same,binding signal,GABPA,"1.08 fold enrichment (6-mer frequency, TF over GST control)"
same,binding signal,ERG,"1.04 fold enrichment (6-mer frequency, TF over GST control)"
same,binding signal,ELF1,"1.1 fold enrichment (6-mer frequency, TF over GST control)"
same,binding signal,EHF,"1.05 fold enrichment (6-mer frequency, TF over GST control)"
same,binding signal,SPIB,"1.07 fold enrichment (6-mer frequency, TF over GST control)"
same,binding signal,ETV5,"1.08 fold enrichment (6-mer frequency, TF over GST control)"
same,binding signal,ELF4,"1.07 fold enrichment (6-mer frequency, TF over GST control)"
same,binding signal,ELK4,"1.23 fold enrichment (6-mer frequency, TF over GST control)"
same,binding signal,ETV2,"1.03 fold enrichment (6-mer frequency, TF over GST control)"
same,binding signal,ELF3,"1.12 fold enrichment (6-mer frequency, TF over GST control)"
same,binding signal,ETV1,"1.15 fold enrichment (6-mer frequency, TF over GST control)"
same,binding signal,ERF,"1.03 fold enrichment (6-mer frequency, TF over GST control)"
same,binding signal,ETV3L,"1.09 fold enrichment (6-mer frequency, TF over GST control)"
same,binding signal,ETV7,"1.09 fold enrichment (6-mer frequency, TF over GST control)"
same,binding signal,ETV3,"1.04 fold enrichment (6-mer frequency, TF over GST control)"
same,binding signal,ETV6,"1.1 fold enrichment (6-mer frequency, TF over GST control)"

# Reference: paper PMC7862700, “An all-to-all approach to the identification of sequence-specific readers for epigenetic DNA modifications on cytosine”
